Here are results for 31 molecules from PubChem BioAssay (EPA / NIEHS).

For orientation: AC50 means the concentration at which the activity in the assay is half-maximal.

Calls of active or inactive are those of the source. How the source made its calls: active means hit-call score of the fitted dose curve at least 0.9, where 1 is the maximum; inactive means score below 0.9.

The nature of assay [1]: ATG_CRE_CIS: Attagene CIS-FACTORIAL HepG2 Assay for human cAMP Responsive Element (CRE) binding protein 3 (AID 2282926). The note with it: HepG2 CRE cis-reporter, Attagene multiplexed mRNA; actives raise or lower the signal. An outline of the steps:
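Capillary electrophoresis of 6-FAM-labelled, HpaI-digested PCR products quantified reporter transcripts. These came from HepG2 transiently transfected with cis-element reporters and exposed to test chemicals for 24 hours, with DMSO defining baseline activity.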

Assay [2] addresses CCAAT/enhancer-binding protein beta (Homo sapiens) (UniProt P17676). The assay can be described thus: ATG_C_EBP_CIS: Attagene CIS-FACTORIAL HepG2 Assay for human CCAAT/Enhancer Binding Protein (C/EBP) beta (AID 2282927). The note with it: HepG2 Attagene cis-factorial transcription factor reporter; actives raise or lower the signal. In a few lines:
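Endogenous transcription factor activity in human liver HepG2 cells is inferred from induction of a CEBPB-linked reporter mRNA. Exposure lasts 24 h; activity is fitted in both directions relative to DMSO.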

Assay [3] in a line: ATG_CMV_CIS: Attagene CIS-FACTORIAL HepG2 Assay for human CMV (Internal Marker) (AID 2282928).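 Further: endpoint acts as a background internal control marker rather than a target.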 The following applies: HepG2 CMV promoter reporter, transcription factor profiling; actives raise or lower the signal. An outline of the steps:
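24 h chemical treatment, HepG2 with transient multi-reporter transfection; RNA → oligo(dT) RT → PCR → 6-FAM extension → HpaI digest → CE fluorescence. Bidirectional fit, DMSO negative control.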

The nature of assay [4]: ATG_DR4_LXR_CIS: Attagene CIS-FACTORIAL HepG2 Assay for human Liver X Receptor (LXR), DR4 submotif (AID 2282929). The note with it: HepG2 Attagene DR4 cis-reporter, mRNA transcription; actives raise or lower the signal. In a few lines: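 Total RNA from 24 h-treated, MRTU-transfected HepG2 cells underwent reverse transcription, PCR, fluorescent primer extension and restriction digestion before capillary electrophoresis. Both increases and decreases in reporter signal were fitted against DMSO.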

A short description of assay [5]: ATG_AP_1_CIS: Attagene CIS-FACTORIAL HepG2 Assay for human Activator Protein 1 (AP-1) (AID 2282931). The note with it: HepG2 Attagene cis-factorial AP-1 reporter mRNA; actives raise or lower the signal. An outline of the steps: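 HepG2, transient cis-reporter transfection; 24 h; readout RT-PCR/CE fluorescence; DMSO baseline, gain and loss fitted.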
The nature of assay [6]: ATG_AP_2_CIS: Attagene CIS-FACTORIAL HepG2 Assay for human Activator Protein 2 (AP-2) (AID 2282932). The following applies: HepG2 AP-2 cis-reporter, Attagene transcription factor profiling; actives raise or lower the signal. An outline of the steps:
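Transiently transfected HepG2 cells are exposed to chemical for 24 h. Reporter transcripts are then measured as fluorescence following RT-PCR and capillary separation, and gain- or loss-of-signal is fitted relative to DMSO.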

Assay [7] in a line: ATG_BRE_CIS: Attagene CIS-FACTORIAL HepG2 Assay for human Bone Morphogenetic Protein (BMP) Response Element (BRE) (AID 2282933). The note with it: HepG2 BMP response element reporter, Attagene transcription factor profiling; actives raise or lower the signal. An outline of the steps:
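HepG2 cells transiently transfected with CIS reporter units (endogenous TF activity, BMP response element), dosed 24 h. Reporter mRNA quantified by RT-PCR, fluorescent labelling and capillary electrophoresis; bidirectional fit vs DMSO baseline.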

The target in assay [8] is Transcription factor E2F1 (Homo sapiens) (UniProt Q01094). Description: ATG_E2F_CIS: Attagene CIS-FACTORIAL HepG2 Assay for human E2F Transcription Factor 1 (AID 2282935). The note with it: HepG2 Attagene cis-reporter, E2F reporter RNA transcripts; actives raise or lower the signal. An outline of the steps: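 Fluorescent RT-PCR products, digested with HpaI for 2 h at 37 C, are separated by capillary electrophoresis. Source RNA comes from transfected HepG2 cultures treated for 24 h.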
Chain of Transcription factor E2F1 (Homo sapiens) (Q01094 whole entry, looked up): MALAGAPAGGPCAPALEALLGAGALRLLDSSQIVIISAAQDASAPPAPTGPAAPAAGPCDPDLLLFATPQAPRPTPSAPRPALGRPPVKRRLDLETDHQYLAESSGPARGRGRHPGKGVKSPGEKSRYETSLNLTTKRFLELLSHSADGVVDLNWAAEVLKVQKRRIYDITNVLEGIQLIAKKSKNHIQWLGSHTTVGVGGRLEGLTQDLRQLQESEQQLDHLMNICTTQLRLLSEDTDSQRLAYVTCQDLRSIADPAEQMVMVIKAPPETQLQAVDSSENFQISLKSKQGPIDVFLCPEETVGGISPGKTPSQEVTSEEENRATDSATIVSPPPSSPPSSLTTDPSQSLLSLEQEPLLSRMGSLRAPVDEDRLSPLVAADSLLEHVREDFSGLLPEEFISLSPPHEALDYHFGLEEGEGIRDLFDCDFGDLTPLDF

For assay [9], the target named is Retinoic acid receptor alpha (Homo sapiens) (UniProt P10276). The assay can be described thus: ATG_DR5_RAR_CIS: Attagene CIS-FACTORIAL HepG2 Assay for human Retinoic Acid Receptor Alpha (RARE), DR5 submotif (AID 2282934).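 On AC50: reporter responds to endogenous RAR alpha beta and gamma in HepG2 not RARA alone.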 The following applies: HepG2 Attagene cis-factorial RARE DR5 reporter, mRNA; actives raise or lower the signal. An outline of the steps:
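Transient MRTU transfection of HepG2; 24 h compound treatment; TriZol RNA, oligo(dT) RT, PCR, FAM labelling, capillary electrophoresis. Bidirectional fit vs DMSO. Endogenous TF activity at DR5 RARE.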

Assay [10] concerns the target Aryl hydrocarbon receptor (Homo sapiens) (UniProt P35869). Description: ATG_Ahr_CIS: Attagene CIS-FACTORIAL HepG2 Assay for human Aryl Hydrocarbon Receptor (Ahr) (AID 2282930). The note with it: HepG2 AhR cis-factorial reporter transcription; actives raise or lower the signal. An outline of the steps: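 Transient MRTU transfection of HepG2 → 24 h compound exposure → total RNA, oligo(dT) RT → PCR, 6-FAM extension, HpaI cut → CE fluorescence. DMSO = baseline; bidirectional curve fit.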

Chain of Aryl hydrocarbon receptor (Homo sapiens) (P35869 whole entry, looked up): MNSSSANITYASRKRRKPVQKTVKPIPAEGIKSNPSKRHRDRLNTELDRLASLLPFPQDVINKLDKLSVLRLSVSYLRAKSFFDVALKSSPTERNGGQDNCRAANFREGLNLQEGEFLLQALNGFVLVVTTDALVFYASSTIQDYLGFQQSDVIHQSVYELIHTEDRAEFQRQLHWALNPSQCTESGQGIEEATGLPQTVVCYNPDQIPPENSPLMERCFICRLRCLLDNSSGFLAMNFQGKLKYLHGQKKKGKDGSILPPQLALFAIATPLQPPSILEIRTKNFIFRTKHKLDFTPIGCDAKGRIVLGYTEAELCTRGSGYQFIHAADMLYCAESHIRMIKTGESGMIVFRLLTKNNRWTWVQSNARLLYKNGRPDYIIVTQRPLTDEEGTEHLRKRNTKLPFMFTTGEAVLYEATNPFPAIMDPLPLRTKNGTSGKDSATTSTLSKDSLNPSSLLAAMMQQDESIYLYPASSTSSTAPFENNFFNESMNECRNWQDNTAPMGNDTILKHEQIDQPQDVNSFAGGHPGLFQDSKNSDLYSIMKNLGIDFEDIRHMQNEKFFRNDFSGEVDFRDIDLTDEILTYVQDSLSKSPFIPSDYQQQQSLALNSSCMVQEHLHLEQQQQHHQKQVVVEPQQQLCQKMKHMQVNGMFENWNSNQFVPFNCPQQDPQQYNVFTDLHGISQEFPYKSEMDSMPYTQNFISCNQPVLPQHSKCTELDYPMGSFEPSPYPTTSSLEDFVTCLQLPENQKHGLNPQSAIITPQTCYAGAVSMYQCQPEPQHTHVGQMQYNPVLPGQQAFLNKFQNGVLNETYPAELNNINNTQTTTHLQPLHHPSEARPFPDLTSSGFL
Chain of Retinoic acid receptor alpha (Homo sapiens) (P10276 whole entry, looked up): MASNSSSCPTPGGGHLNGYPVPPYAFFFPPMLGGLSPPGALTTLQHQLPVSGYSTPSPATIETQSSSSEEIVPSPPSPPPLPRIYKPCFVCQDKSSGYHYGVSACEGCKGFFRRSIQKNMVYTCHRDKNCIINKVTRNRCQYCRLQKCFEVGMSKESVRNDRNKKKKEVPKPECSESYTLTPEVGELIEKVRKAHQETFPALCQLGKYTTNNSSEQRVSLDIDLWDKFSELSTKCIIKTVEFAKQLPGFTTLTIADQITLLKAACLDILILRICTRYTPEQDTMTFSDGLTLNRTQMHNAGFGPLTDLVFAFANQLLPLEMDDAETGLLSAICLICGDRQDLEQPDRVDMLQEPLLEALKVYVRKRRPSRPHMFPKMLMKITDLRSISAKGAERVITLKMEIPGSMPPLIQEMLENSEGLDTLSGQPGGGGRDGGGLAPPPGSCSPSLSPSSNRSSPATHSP
Chain of CCAAT/enhancer-binding protein beta (Homo sapiens) (P17676 whole entry, looked up): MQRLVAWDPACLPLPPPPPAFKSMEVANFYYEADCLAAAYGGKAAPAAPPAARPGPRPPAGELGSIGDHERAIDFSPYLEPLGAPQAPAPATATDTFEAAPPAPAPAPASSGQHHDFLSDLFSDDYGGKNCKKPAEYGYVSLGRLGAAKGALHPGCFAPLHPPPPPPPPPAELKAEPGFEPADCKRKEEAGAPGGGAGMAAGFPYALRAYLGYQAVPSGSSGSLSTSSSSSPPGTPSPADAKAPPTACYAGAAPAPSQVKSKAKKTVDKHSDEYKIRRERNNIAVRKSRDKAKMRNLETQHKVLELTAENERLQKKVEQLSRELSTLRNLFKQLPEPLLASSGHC

As for `O=C(O)c1[nH]n(-c2ccc(S(=O)(=O)O)cc2)c(=O)c1N=Nc1ccc(S(=O)(=O)O)cc1`, the call in [1], in assay [2], in assay [3], in assay [4], in [5] and in assay [6] was inactive. In addition, the call in assay [7] and in [8] was inactive.

`CC(=O)CC(c1ccccc1)c1c(O)c2ccccc2oc1=O` (stereo not drawn): the molecule was classed as inactive in assay [1], in assay [2], in assay [3], in [4], in assay [5] and in assay [6]. Moreover, the call in assay [7] and in assay [8] was inactive.

As for `CCC(C)N(C)C(=O)c1cc2ccccc2c(-c2ccccc2Cl)n1` (stereo not drawn), the outcome in assay [1], in assay [2], in assay [6] and in [8] was inactive. Moreover, the AC50 in assay [3] is 46 µM (active); in assay [4], 31.8 µM (active); in [7], 97.4 µM (active).

With `COc1ccc(C(=O)Nc2nc3ccccc3c(NCc3ccccc3)c2C#N)cc1`, the molecule was called inactive in assay [1], in [2], in [4], in [5], in [6] and in [7]. In addition, in [8], the molecule was classed as inactive. Also, in assay [3], the AC50 was 3.82 µM (active).

`O=C1NC(=O)C(c2ccccc2)(c2ccccc2)N1`: the result in assay [1], in assay [2], in assay [3], in [4], in [6] and in assay [7] was inactive. In assay [8], the molecule was called inactive.

Take `COC(=O)CCCC(=O)OC`: the molecule was classed as inactive in [1], in assay [2], in assay [3], in assay [4], in assay [6] and in assay [7]. Besides, the result in [9] and in assay [8] was inactive.

For `Cc1occc(=O)c1O`, the call in assay [1], in assay [2], in assay [3], in [4], in [6] and in assay [7] was inactive. Further, the result in [8] was inactive.

For the molecule `CC(=O)O`, the call in assay [1], in [2], in assay [3], in [4], in assay [6] and in assay [7] was inactive. In addition, the call in assay [8] was inactive.

For the molecule `CCc1nc(N)nc(N)c1-c1ccc(Cl)cc1`, the half-maximal activity concentration (AC50) was 100 µM (active) in assay [1], 15 µM (active) in [2], 2.18 µM (active) in [3] and 2.53 µM (active) in assay [5]. Also, the result in [4], in assay [6], in [7] and in assay [8] was inactive.

Take `Nc1nc(Cl)nc2c1ncn2[C@H]1C[C@H](O)[C@@H](CO)O1`: the outcome in assay [1], in assay [2], in assay [4], in assay [6], in assay [7] and in assay [8] was inactive. The AC50 in assay [3] is 23.7 µM (active).

Regarding `O=[Si]=O`, the result in assay [1], in assay [2], in assay [3], in assay [4], in [6] and in assay [7] was inactive. In addition, the molecule was classed as inactive in assay [9] and in [8].

As for `CN(C)C(=O)NC1(c2ccccc2)CCN(CC[C@@]2(c3ccc(F)c(F)c3)CN(C(=O)c3ccccc3)CCO2)CC1`, the call in [1], in [2], in assay [3], in assay [4], in assay [6] and in assay [7] was inactive. In assay [8], the call was inactive.

With `O=C(NS(=O)(=O)/C=C/c1cccs1)c1ccc(F)cc1Br`, the call in assay [1], in assay [2], in assay [3], in assay [4], in assay [6] and in assay [7] was inactive. The call in [9] and in assay [8] was inactive.

In the case of `CCCCCCCCCCCCCCCCO`, the outcome in [1], in assay [2], in assay [3], in [4], in assay [6] and in assay [7] was inactive. Further, the call in assay [8] was inactive. Moreover, the AC50 in assay [9] is 100 µM (active).

Consider `O=C(O)CN(CC(=O)O)CC(=O)O`, for which the molecule was called inactive in assay [1], in assay [2], in [3], in assay [4], in assay [6] and in [7]. The result in [9] and in [8] was inactive.

Regarding `CCOCCOCCO`, the result in assay [1], in [2], in assay [3], in assay [4], in assay [6] and in [7] was inactive. In addition, in [8], the result was inactive.

Take `NC(=Nc1ccccc1)Nc1ccccc1`: the result in assay [1], in [2], in assay [3], in assay [6], in assay [7] and in assay [8] was inactive. The AC50 in assay [4] was 61.8 µM (active).

Regarding `Cc1ccc(-c2cc(C(F)(F)F)nn2-c2ccc(S(N)(=O)=O)cc2)cc1`, the molecule was called inactive in assay [1], in assay [2], in assay [3], in [6], in [7] and in assay [9]. Moreover, in assay [8], the molecule was called inactive. Moreover, the concentration at half-maximal activity (AC50) in assay [4] was 14.4 µM (active).

`COC(=O)CCC(=O)OC`: the call in [1], in assay [2], in [3], in assay [4], in assay [6] and in [7] was inactive. Besides, the outcome in [8] was inactive.

As for `C=CCCCCCCCCCCCC`, the outcome in assay [1], in assay [2], in assay [6], in [7] and in assay [8] was inactive. For the same molecule, the AC50 in [3] is 100 µM (active); in assay [4], 177 µM (active).

Take `O=C(O)c1cccnc1`: the result in [1], in assay [2], in assay [3], in assay [10], in assay [5] and in assay [6] was inactive. Further, the outcome in [7] and in assay [8] was inactive.

Regarding `Oc1ccccc1O`, the outcome in assay [1], in assay [2], in [4], in assay [6], in assay [7] and in assay [9] was inactive. The result in assay [8] was inactive. In addition, the AC50 in assay [3] was 25 µM (active).

`COC(=O)[C@H]1[C@H]2C[C@@H]3c4[nH]c5cc(OC)ccc5c4CCN3C[C@H]2C[C@@H](OC(=O)c2cc(OC)c(OC)c(OC)c2)[C@@H]1OC`: the AC50 was 21.9 µM (active) in assay [1] and 22.8 µM (active) in [4]. The outcome in [2], in [3], in [6], in [7] and in assay [8] was inactive.

For `CC(C)(O)c1ccc(CNC(=O)c2cccnc2Oc2ccc(F)cc2)cc1`, the molecule was classed as inactive in [1], in [2], in assay [3], in assay [6], in assay [7] and in assay [9]. Moreover, in assay [8], the call was inactive. Besides, the AC50 in [4] is 0.184 µM (active).

On to `CO[C@@H]1COCC[C@@H]1N[C@@H]1CC[C@@](C(=O)N2CCc3ncc(C(F)(F)F)cc3C2)(C(C)C)C1`, for which the result in assay [1], in [2], in [3], in [4], in assay [6] and in [7] was inactive. In assay [8], the result was inactive.

In the case of `S=c1[nH]c2ccccc2s1`, the result in assay [1], in [2], in assay [4], in assay [6], in assay [9] and in assay [8] was inactive. In addition, the figures for the AC50 in [3] and in assay [7] were 100 µM (active) and 7.98 µM (active), respectively.

Turning to `O=C1OC(c2ccc(O)cc2)(c2ccc(O)cc2)c2ccccc21`, the AC50 is 27.2 µM (active) in [1]; 184 µM (active) in assay [2]; 177 µM (active) in assay [3]; 54.9 µM (active) in assay [4]; 48.1 µM (active) in [6]; 4.2 µM (active) in assay [9]. In addition, the outcome in assay [7] and in assay [8] was inactive.

For the molecule `CCCC[C@H]1CN(CC2CCOCC2)C(=O)OC12CCN(C1(C)CCN(C(=O)c3c(C)ncnc3C)CC1)CC2`, the result in [1], in assay [2], in assay [3], in [4], in assay [6] and in [7] was inactive. Moreover, the call in assay [8] was inactive.

As for `Cc1ccc(C(C)(C)C)c(O)c1`, the AC50 in assay [1] is 147 µM (active); in assay [3], 100 µM (active); in assay [4] it was 167 µM (active). The result in assay [2], in assay [6], in assay [7] and in assay [8] was inactive.

Turning to `OCC(CO)n1cnc(-c2ccc(F)cc2)c1-c1ccnc(Oc2ccccc2)n1`, the call in assay [1], in assay [2], in [3], in assay [4], in [5] and in assay [6] was inactive. Also, the molecule was called inactive in [7] and in assay [8].

Turning to `C/C=C/C=C/C(=O)O`, the result in assay [1], in assay [2], in assay [3], in assay [4], in assay [6] and in assay [7] was inactive. Also, the call in [8] was inactive.
